Results on four compounds are retold here after PubChem BioAssay.

Where “and” joins values, the source holds several entries; their conditions need not be identical. Equal values may be shown once. For part of these data: Entries with a potency or affinity are not part of this list.

The nature of the first test: rescue of polyQ-huntingtin neuronal dysfunction in worms, whole organism, C. elegans mechanosensory neurons, N-terminal huntingtin (AID 1599). To be noted: touch response, stronger effect = higher value.
As to `CCC(=O)OC1CCC2C3CCc4cc(O)ccc4C3CCC12C` (stereo not given), the rescue above control was -1.7.
Still for that read-out and setting: as for `CC(=O)CCC1C2=NC(=C\C3=NC(=C(/C)C4=NC(C)(C5[N-]/C(=C\2C)C(C)(CCC(=O)NCC(C)OP(=O)(O)O[C@@H]2[C@@H](CO)OC(n6cnc7cc(C)c(C)cc76)[C@@H]2O)C5CC(N)=O)C(C)(CC(N)=O)C4CCC(N)=O)/C(C)(CC(N)=O)C3CCC(N)=O)/C1(C)C.[CH2-][C@H]1OC(n2cnc3c(N)ncnc32)[C@H](O)[C@@H]1O.[Co+2]` (stereo not given in full), the figure is 0.82.
Same read-out and setting: as for `Fc1ccc(C(c2ccccc2)(c2ccccc2F)n2ccnc2)cc1` (stereo not given), the figure is 12 and 6.65.
Still for that read-out and setting: with `CCC(=O)c1ccc2c(c1)N(CC(C)N(C)C)c1ccccc1S2` (stereo not given) the figure was 1.64.

The next test is described as follows: inhibitors of mitochondrial cytochrome c release, biochemical, purified mitochondria (AID 1603).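 Further: mouse liver mitochondria challenged with calcium chloride; signal normalized to the plate average as 100%.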 Conditions: stronger effect = lower value.
With `CCC(=O)OC1CCC2C3CCc4cc(O)ccc4C3CCC12C` (stereo not given), the cytochrome c release ratio is 1.72.
The same measure, in the same setting: as for `CC(=O)CCC1C2=NC(=C\C3=NC(=C(/C)C4=NC(C)(C5[N-]/C(=C\2C)C(C)(CCC(=O)NCC(C)OP(=O)(O)O[C@@H]2[C@@H](CO)OC(n6cnc7cc(C)c(C)cc76)[C@@H]2O)C5CC(N)=O)C(C)(CC(N)=O)C4CCC(N)=O)/C(C)(CC(N)=O)C3CCC(N)=O)/C1(C)C.[CH2-][C@H]1OC(n2cnc3c(N)ncnc32)[C@H](O)[C@@H]1O.[Co+2]` (stereo not given in full), the figure is 0.56; as for `Fc1ccc(C(c2ccccc2)(c2ccccc2F)n2ccnc2)cc1` (stereo not given), 3.37 and 1.21.
Still for that read-out and setting: with `CCC(=O)c1ccc2c(c1)N(CC(C)N(C)C)c1ccccc1S2` (stereo not given) the figure was 1.13.

A further test can be described thus: inhibitors of polyQ protein aggregation (AID 1604). To be noted: polyglutamine-induced protein aggregation inhibition assay; stronger effect = higher value; tested at 2.5 µM.
Take `CCC(=O)OC1CCC2C3CCc4cc(O)ccc4C3CCC12C` (stereo not given): the inhibition of aggregation stood at 85.9%.
On the same count and under the same terms, as for `CC(=O)CCC1C2=NC(=C\C3=NC(=C(/C)C4=NC(C)(C5[N-]/C(=C\2C)C(C)(CCC(=O)NCC(C)OP(=O)(O)O[C@@H]2[C@@H](CO)OC(n6cnc7cc(C)c(C)cc76)[C@@H]2O)C5CC(N)=O)C(C)(CC(N)=O)C4CCC(N)=O)/C(C)(CC(N)=O)C3CCC(N)=O)/C1(C)C.[CH2-][C@H]1OC(n2cnc3c(N)ncnc32)[C@H](O)[C@@H]1O.[Co+2]` (stereo not given in full), the figure is 44.4%; as for `CCC(=O)c1ccc2c(c1)N(CC(C)N(C)C)c1ccccc1S2` (stereo not given), 69.7%.

The nature of a further test: enhancers of glutamate uptake in motor neurons, MN-1 cell line (AID 1612).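 Further: tested at 1 µM final; 0% = mean of DMSO vehicle wells on each plate; positive means more glutamate uptake than control and negative means less.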 Conditions: MN-1 motor neuron cells, stronger effect = higher value.
As for `CCC(=O)OC1CCC2C3CCc4cc(O)ccc4C3CCC12C` (stereo not given), the glutamate uptake change is -23.3%.
Same read-out and setting: with `CC(=O)CCC1C2=NC(=C\C3=NC(=C(/C)C4=NC(C)(C5[N-]/C(=C\2C)C(C)(CCC(=O)NCC(C)OP(=O)(O)O[C@@H]2[C@@H](CO)OC(n6cnc7cc(C)c(C)cc76)[C@@H]2O)C5CC(N)=O)C(C)(CC(N)=O)C4CCC(N)=O)/C(C)(CC(N)=O)C3CCC(N)=O)/C1(C)C.[CH2-][C@H]1OC(n2cnc3c(N)ncnc32)[C@H](O)[C@@H]1O.[Co+2]` (stereo not given in full) the figure was 14.2%; with `Fc1ccc(C(c2ccccc2)(c2ccccc2F)n2ccnc2)cc1` (stereo not given), 5.37% and 7.94%; with `CCC(=O)c1ccc2c(c1)N(CC(C)N(C)C)c1ccccc1S2` (stereo not given), -2.12%.
